Assay outcomes as filed in PubChem.
BLM helicase inh: qHTS Assay for Inhibitors of Bloom's syndrome helicase (BLM); RecQ-like DNA helicase BLM (Homo sapiens), P54132; recombinant BLM DNA unwinding, fluorescence dequenching; Potency, µM (highest dose often 56.1 µM), for inactives: at the top dose activity change, negative = inhibition, most hits filed as inhibitors; hit rate 0.2% among 350,000; AID 2528, 2010;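 also: plate controls were vehicle for no effect and no enzyme for full effect; nearly all actives have a fitted effect of over 35% in size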
RECQ1 inh-1: qHTS Assay for Inhibitors of RecQ-Like Dna Helicase 1 (RECQ1); ATP-dependent DNA helicase Q1 (Homo sapiens), P46063; RECQ1 DNA unwinding, red fluorescence kinetic read; Potency, µM (titrated, usually from 57.3 µM), inactives show at the highest dose activity, negative = inhibition, usual class: inhibitors; hit rate 0.54% among 240,000;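 also: plate controls were vehicle for no effect and no enzyme for full effect; nearly all actives have a fitted effect of over 30% in size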
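50 nM RECQ1T1 preincubated 15 min with compound in Tris pH 8.0 buffer with MgCl2, DTT, Tween-20 and 2.5 ug/ml poly(dI-dC); started with 200 nM TAMRA/BHQ-2 forked duplex and 2 mM ATP. Unwinding read as fluorescence (525/598 nm), two reads 2 h apart.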
WRN helicase inh: qHTS for Inhibitors of WRN Helicase. Bifunctional 3'-5' exonuclease/ATP-dependent helicase WRN (Homo sapiens), Q14191. WRN helicase unwinding, fluorescent forked duplex, kinetic. Potency, µM (titrated, usually from 114 µM), for inactives: at the highest dose activity change, negative = inhibition, usual class: inhibitors. hit rate 0.46% among 360,000. AID 651768, 2012; also: nearly all actives have a fitted effect of over 55% in size
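Kinetic red-fluorescence monitoring (525/598 nm) tracks WRN helicase activity after 100 nM fluorophore-quencher forked duplex and 2 mM ATP are added to 20 nM enzyme pretreated 15 min at room temperature with compound.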
FEN1 inh: qHTS Assay for the Inhibitors of Human Flap endonuclease 1 (FEN1); Recombinant FEN1 flap cleavage, fluorescence, 15 min; P39748; Potency, µM (highest dose often 114 µM), for inactives: at the top dose activity change, negative = inhibition, hits mostly inhibitors; hit rate 0.35% among 390,000; also: nearly all actives have a fitted effect of over 65% in size
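Enzyme 10 nM, 15 min RT preincubation with compound; start with substrate 50 nM final; reads at 0 and 15 min; qHTS titration, four-parameter Hill fit.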
APEX1 inh: qHTS Assay for Inhibitors of the Human Apurinic/apyrimidinic Endonuclease 1 (APE1) | recombinant APE1, TAMRA/BHQ-2 abasic DNA cleavage fluorescence | Potency, µM (top dose mostly 65.8 µM), without a hit: top-dose activity change, negative = inhibition, hits mostly inhibitors | hit rate 0.35% among 350,000 | AID 2517, 2012;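 also: plate controls were vehicle for no effect and reference inhibitor for full effect; nearly all actives have a fitted effect of over 55% in size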
Target sequence (P27695 whole entry, looked up): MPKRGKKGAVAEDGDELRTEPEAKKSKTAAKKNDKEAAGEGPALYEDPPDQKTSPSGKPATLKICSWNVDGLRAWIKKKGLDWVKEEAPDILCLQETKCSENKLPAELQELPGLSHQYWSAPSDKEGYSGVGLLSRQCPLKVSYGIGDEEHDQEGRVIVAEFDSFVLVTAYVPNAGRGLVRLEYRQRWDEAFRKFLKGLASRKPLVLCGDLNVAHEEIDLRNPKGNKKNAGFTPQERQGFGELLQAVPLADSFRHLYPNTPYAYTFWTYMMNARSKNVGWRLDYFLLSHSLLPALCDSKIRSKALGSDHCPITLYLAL
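Activity was derived from the fluorescence gain between first and third kinetic reads (60 s intervals, ex 525/em 598 nm) after 50 nM THF-abasic TAMRA/BHQ-2 duplex was added to 0.75 nM APE1 preincubated 15 min with compound.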
RECQ1 conf: Confirmation qHTS Assay for Inhibitors of RecQ-Like Dna Helicase 1 (RECQ1) | shares compounds with RECQ1 inh-1 | RECQ1 helicase DNA unwinding, fluorescence | Potency, µM (highest dose often 229 µM), without a hit: top-dose activity change, negative = inhibition, usual class: inhibitors | hit rate 28% among 610 | AID 2708, 2010; also: nearly all actives have a fitted effect of over 45% in size
ADP FP counter: Counterscreen for RECQ1 Inhibitors: ADP Fluorescence Polarization Displacement Assay. shares compounds with RECQ1 inh-1. ADP fluorescence polarization displacement counterscreen. hit rate 27% among 530. AID 2711, 2010. Potency, µM (series often up to 228 µM), for inactives: at the highest dose activity change, negative = inhibition, actives largely listed as inhibitors; also: nearly all actives have a fitted effect of over 45% in size
RECQ1 inh-2: Confirmation qHTS Assay for Inhibitors of RecQ-Like Dna Helicase 1 (RECQ1) - Round 2 Cherry Picks | hit rate 15% among 1,100 | shares compounds with RECQ1 inh-1 | recombinant RECQ1 DNA unwinding, red fluorescence | Potency, µM (titrated, usually from 119 µM), for inactives: at the highest dose activity, negative = inhibition, most hits filed as inhibitors; also: nearly all actives have a fitted effect of over 50% in size
* hit, by the source's call; i = inactive; ? = inconclusive; / = not tested or not shown; [ ] = another dose, or the depositor's remark. An excerpt weighted towards active compounds, which were near 0.87% of everything screened. Calls follow the shape of the dose curve; as a rule, active = well fitted curve in the direction sought with a large enough effect; inconclusive = small, poorly fitted or top-dose-only effect, or another doubt; inactive = no such curve, though single readings can be large; an effect the other way counts as inactive or inconclusive. Unless noted, % is scaled to controls: 0 for no effect and ±100 for the full control effect; potency is read from the fitted curve at half-maximal effect.

SMILES	BLM helicase inh	RECQ1 inh-1	WRN helicase inh	FEN1 inh	APEX1 inh	RECQ1 conf	others
COc1cc(OC)c(NS(=O)(=O)c2cc(-c3cnc(C)o3)ccc2OC)cc1Cl	-5%	/	/	13%	/	/
O=C(/C=C/c1ccccc1)NCCc1ccccc1	-20%	18µM*	-11%	-7%	7.9µM*	11%[114 µM]	ADP FP counter=?;RECQ1 inh-2=?
N=C1/C(=C/c2coc3ccccc3c2=O)C(=O)N=C2SC(c3ccco3)=NN12	?	28µM*	40µM*	32µM*	11%	/	RECQ1 inh-2=50µM*
O=C(NC(Cc1ccccc1)C(=O)O)/C(=C/c1ccco1)NC(=O)c1cccc([N+](=O)[O-])c1 (centres undefined)	-2%	i	1%	-11%	-10%	4%	ADP FP counter=-4%
Cc1ccc(NC(=O)Cn2c(=O)n(CCCCC(=O)NCc3ccccc3Cl)c(=O)c3ccccc32)cc1C	-1%	/	/	-4%	/	/
O=C(Cn1nc(C(=O)O)c2ccccc2c1=O)Nc1ccc2c(c1)C(=O)c1ccccc1C2=O	-8%	i	/	/	-3%	?	ADP FP counter=112µM*
O=C(NCc1ccco1)c1c[nH]c2ccc(S(=O)(=O)Nc3ccc(F)cc3F)cc2c1=O	0%	/	/	-12%	/	/
CN(C)c1ccc(-c2nc(NC3CCNCC3)c3ccccc3n2)cc1	?	?	/	/	?	/	RECQ1 inh-2=20µM*
CCOc1ccc(CNC(=O)C2CCN(C3=NS(=O)(=O)C(c4ccc(C)cc4)=C3CC)CC2)cc1	-7%	/	/	8%	/	/
O=C1NN(c2cccc(Br)c2)C(=O)/C1=C/c1ccc(-c2cc([N+](=O)[O-])ccc2O)o1	-17%	20µM*	?	?	2%	63µM*
O=c1nc(/C=C/c2cccn2-c2ccc([N+](=O)[O-])cc2)cc(C(F)(F)F)[nH]1	-27%	35µM*	?	-19%	0%	/	RECQ1 inh-2=?
Cc1c(C(=O)NCc2ccc(F)cc2)sc2nc(-c3ccc(F)cc3)cn12	2%	/	/	-23%	/	/
COc1ccc(S(=O)(=O)/N=C2/NC(=O)/C(=C/c3ccco3)S2)cc1	5%	?	?	-8%	?	/	RECQ1 inh-2=-27%
O=C1CC(Nc2ccc(N3CCOCC3)cc2)C(=O)N1c1cccc(C(F)(F)F)c1 (centres undefined)	2%	?	3%	-20%	-4%	/	RECQ1 inh-2=-8%
Cc1cc(C)n2c(SCC(=O)Nc3c(C)n(C)n(-c4ccccc4)c3=O)nnc2n1	-2%	-6%	-4%	12%	-2%	18%	ADP FP counter=7%
c1cnc2ccc3c(c2c1)COCO3	/	/	0%	3%	/	/
CCOc1cccc(=O)c2c(C)n(C)c(C)c12	-23%	?	-24%	?	?	/	RECQ1 inh-2=-3%
